Data reported in the supplement of paper PMC11732987, “Enantioselective OTUD7B fragment discovery through chemoproteomics screening and high-throughput optimisation” (Communications Chemistry, 2025).

Key:
Assay in all cases: log2 ratio of Biotin-Ahx-Ub-VS probe labelling (fragment/DMSO); higher = less target engagement (more negative = stronger competition), active = hit call of the paper (q ≤ 0.05, log2 ratio ≤ -1)
Conditions in all cases: compound concentration: 200 uM; treatment time: 3 h
USP19 = target: T1, USP19 (UniProt O94966)
T1 sequence (whole entry): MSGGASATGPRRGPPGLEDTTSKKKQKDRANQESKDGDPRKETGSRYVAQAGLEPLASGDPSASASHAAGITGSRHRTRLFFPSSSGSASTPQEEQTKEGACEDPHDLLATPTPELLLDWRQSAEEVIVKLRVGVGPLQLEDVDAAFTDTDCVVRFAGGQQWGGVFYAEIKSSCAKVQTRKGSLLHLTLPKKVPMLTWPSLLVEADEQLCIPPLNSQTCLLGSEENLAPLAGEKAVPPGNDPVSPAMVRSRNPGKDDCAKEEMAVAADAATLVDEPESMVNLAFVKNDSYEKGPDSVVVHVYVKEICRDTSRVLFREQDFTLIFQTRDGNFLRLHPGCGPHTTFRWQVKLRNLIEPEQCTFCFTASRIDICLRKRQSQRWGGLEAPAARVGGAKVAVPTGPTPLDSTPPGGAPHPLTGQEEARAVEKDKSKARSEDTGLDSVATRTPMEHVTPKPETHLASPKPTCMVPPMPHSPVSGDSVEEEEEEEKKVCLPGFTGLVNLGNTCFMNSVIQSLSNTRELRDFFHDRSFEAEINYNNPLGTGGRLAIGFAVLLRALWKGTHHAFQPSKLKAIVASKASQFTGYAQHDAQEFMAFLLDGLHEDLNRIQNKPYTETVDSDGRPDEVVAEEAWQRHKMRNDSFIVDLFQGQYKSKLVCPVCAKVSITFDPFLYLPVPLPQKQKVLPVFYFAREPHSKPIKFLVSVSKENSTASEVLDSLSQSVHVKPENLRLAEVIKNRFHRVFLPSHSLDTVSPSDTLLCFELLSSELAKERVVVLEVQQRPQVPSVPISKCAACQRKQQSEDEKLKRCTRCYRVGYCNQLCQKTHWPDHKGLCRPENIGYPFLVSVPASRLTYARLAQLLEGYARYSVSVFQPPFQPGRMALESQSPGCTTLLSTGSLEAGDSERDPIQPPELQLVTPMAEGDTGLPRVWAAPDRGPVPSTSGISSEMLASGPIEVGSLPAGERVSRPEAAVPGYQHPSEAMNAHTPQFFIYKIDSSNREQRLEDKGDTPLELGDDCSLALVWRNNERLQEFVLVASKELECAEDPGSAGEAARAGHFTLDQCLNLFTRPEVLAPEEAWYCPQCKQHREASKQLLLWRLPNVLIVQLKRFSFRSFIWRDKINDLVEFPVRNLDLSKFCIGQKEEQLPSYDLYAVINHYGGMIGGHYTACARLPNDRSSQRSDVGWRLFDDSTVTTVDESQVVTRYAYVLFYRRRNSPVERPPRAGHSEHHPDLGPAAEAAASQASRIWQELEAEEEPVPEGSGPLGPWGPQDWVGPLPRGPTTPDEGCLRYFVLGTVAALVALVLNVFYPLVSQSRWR
Outline: (§1)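 The table lists average log2 ratios of fragment over vehicle, from an unpaired t-test on global-median-normalised Spectronaut label-free quantities. Proteins with ≥2 unique peptides were used. Samples were HEK293T lysate (495 µg) treated in triplicate with fragment at 200 µM or vehicle for 3 h, then with Biotin-Ahx-Ub-VS (0.5 µM final) for 1 h, with labelled DUBs NeutrAvidin-enriched and run by diaPASEF LC-MS/MS.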

USP22 = target: T2, USP22 (UniProt Q9UPT9)
T2 sequence (whole entry): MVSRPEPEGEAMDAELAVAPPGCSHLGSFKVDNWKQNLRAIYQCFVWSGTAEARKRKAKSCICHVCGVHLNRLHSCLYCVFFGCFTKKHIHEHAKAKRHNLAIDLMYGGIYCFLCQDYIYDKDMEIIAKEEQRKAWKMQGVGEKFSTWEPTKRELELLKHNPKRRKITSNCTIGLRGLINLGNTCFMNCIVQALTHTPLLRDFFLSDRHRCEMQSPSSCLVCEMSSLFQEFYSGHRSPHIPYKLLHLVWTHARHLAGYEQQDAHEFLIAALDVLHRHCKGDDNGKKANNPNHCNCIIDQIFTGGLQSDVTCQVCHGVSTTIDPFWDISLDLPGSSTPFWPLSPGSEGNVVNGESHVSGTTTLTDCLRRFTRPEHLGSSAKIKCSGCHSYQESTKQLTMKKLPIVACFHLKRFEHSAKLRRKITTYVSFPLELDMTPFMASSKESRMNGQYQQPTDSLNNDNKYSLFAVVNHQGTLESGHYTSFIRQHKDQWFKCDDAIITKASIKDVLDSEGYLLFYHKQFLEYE
Outline: as §1

USP24 = USP24 (UniProt Q9UPU5)
Outline: as §1

USP25 = target: T3, USP25 (UniProt Q9UHP3)
T3 sequence (whole entry): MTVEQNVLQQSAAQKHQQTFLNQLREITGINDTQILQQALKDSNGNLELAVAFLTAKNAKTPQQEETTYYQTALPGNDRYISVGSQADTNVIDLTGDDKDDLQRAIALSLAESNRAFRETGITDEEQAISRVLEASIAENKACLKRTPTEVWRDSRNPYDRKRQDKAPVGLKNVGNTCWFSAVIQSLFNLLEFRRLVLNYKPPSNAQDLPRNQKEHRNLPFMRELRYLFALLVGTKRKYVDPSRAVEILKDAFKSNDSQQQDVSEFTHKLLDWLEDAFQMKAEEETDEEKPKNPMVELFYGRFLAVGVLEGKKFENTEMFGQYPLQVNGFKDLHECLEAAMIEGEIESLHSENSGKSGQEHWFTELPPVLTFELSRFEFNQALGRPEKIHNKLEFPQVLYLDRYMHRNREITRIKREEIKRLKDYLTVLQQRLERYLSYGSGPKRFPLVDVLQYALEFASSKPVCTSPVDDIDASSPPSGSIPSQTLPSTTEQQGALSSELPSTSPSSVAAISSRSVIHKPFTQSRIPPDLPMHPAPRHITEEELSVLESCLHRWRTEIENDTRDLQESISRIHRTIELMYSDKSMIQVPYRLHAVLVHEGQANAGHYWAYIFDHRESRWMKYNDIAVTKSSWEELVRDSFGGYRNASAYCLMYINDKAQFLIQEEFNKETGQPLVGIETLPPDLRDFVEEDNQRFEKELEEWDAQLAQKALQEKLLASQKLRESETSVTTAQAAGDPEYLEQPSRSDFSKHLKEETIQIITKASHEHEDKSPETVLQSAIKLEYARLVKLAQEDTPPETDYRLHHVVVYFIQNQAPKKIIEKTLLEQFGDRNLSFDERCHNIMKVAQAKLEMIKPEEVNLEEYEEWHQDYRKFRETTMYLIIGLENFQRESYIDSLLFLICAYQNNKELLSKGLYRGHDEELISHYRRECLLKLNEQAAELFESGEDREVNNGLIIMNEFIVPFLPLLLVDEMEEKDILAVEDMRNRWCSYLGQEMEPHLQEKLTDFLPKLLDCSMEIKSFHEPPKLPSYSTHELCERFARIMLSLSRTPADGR
Outline: as §1

USP28 = target: T4, USP28 (UniProt Q96RU2)
T4 sequence (whole entry): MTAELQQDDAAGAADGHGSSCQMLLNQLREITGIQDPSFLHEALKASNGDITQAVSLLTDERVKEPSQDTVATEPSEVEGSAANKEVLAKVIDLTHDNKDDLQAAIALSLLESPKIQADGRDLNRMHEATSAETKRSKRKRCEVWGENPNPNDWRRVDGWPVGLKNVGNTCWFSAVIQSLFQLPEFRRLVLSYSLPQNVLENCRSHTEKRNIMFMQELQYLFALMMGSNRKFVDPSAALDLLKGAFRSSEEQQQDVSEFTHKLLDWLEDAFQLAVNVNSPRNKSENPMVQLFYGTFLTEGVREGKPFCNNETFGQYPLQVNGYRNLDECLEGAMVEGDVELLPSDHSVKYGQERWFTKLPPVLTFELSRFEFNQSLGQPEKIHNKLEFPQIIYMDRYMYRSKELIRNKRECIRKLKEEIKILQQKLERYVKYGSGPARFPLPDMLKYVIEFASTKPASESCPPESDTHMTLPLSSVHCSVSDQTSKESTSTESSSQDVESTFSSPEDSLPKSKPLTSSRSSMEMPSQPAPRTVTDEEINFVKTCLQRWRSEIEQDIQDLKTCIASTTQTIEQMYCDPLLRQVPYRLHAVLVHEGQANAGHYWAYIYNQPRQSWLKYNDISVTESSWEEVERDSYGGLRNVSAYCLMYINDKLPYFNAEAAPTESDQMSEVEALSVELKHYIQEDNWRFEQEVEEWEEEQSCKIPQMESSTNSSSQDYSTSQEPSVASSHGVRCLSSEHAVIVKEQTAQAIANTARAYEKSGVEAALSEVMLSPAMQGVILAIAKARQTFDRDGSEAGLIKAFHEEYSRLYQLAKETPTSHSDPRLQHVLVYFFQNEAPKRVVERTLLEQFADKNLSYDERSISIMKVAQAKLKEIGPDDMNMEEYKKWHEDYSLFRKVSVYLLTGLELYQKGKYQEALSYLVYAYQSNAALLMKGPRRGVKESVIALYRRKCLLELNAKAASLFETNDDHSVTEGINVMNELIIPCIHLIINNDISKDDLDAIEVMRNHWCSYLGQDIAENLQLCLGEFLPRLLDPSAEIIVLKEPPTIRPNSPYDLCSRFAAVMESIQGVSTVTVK
Outline: as §1

Measured: log2 ratio of Biotin-Ahx-Ub-VS probe labelling

USP24, sequence (Q9UPU5 whole entry): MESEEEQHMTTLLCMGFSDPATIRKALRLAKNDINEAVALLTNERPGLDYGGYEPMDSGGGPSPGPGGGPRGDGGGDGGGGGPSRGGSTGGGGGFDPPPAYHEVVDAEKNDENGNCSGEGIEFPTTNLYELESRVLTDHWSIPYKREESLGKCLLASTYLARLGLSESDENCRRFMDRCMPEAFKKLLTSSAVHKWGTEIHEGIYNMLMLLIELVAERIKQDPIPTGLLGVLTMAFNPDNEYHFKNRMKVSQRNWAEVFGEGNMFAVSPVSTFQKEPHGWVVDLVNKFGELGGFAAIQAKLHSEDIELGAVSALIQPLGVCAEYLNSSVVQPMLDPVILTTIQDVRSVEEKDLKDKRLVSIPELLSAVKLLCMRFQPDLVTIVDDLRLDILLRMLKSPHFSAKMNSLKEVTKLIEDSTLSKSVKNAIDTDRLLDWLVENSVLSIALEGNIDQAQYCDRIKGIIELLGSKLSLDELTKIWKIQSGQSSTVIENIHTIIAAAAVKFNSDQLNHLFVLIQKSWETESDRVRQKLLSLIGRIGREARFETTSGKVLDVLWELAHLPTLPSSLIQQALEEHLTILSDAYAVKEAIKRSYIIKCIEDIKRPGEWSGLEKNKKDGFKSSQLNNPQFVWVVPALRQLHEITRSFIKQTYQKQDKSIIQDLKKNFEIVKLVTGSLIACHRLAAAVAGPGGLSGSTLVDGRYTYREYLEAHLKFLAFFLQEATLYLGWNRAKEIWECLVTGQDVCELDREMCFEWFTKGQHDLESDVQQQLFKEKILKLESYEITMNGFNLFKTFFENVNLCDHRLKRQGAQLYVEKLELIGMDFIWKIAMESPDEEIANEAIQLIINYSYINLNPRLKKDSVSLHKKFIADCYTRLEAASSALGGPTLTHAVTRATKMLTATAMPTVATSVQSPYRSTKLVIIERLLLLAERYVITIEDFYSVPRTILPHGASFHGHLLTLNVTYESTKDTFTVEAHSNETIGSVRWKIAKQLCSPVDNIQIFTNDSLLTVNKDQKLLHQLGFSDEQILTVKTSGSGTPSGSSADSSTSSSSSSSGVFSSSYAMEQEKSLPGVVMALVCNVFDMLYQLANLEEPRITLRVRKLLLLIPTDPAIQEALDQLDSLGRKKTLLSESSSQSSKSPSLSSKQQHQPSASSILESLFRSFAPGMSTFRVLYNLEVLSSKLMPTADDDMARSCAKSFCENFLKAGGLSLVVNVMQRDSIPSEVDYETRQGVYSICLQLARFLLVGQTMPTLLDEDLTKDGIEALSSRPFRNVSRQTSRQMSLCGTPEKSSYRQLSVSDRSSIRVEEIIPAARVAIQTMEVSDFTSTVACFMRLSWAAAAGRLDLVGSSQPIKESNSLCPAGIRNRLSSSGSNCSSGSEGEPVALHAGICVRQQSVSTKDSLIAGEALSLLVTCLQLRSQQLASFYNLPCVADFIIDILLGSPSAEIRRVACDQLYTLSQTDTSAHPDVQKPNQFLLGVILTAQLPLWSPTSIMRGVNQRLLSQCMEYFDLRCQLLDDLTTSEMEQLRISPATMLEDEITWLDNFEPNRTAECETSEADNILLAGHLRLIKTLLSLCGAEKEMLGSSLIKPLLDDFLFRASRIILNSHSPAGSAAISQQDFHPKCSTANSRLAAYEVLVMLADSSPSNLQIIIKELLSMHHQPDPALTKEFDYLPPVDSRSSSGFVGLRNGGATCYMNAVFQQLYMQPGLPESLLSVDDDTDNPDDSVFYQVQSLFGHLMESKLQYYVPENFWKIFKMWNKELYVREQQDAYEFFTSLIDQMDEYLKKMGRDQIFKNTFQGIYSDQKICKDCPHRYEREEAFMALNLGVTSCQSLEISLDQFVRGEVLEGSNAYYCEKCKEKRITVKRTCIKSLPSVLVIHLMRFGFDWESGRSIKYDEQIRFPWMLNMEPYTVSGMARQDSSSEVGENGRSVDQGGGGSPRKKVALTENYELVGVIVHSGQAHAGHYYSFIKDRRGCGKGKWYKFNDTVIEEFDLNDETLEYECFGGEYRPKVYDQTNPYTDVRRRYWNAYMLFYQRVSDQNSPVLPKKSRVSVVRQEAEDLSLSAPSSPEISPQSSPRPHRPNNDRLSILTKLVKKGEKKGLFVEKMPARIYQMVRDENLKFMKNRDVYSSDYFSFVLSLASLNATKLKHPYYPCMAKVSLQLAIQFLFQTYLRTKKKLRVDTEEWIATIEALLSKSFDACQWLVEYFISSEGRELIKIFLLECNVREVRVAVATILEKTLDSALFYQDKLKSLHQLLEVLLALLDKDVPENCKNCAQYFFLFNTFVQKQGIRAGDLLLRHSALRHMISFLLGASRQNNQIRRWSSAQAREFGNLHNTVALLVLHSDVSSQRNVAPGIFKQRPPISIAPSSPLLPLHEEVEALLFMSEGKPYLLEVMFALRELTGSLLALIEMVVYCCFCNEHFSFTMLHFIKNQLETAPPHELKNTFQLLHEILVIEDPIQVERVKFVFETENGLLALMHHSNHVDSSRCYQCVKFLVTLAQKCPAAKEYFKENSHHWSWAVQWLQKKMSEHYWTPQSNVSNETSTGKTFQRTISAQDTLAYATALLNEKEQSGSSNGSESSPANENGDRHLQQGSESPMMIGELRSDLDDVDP

O=C(CCl)NC1(c2ccc3c(c2)OCCO3)CCCC1
inactive: USP19 -0.103 | USP22 0.0133 | USP24 -0.451 | USP25 -0.337 | USP28 -0.402
